Data reported in article PMC5540273 (PLoS ONE, 2017).

How the values were obtained:
Settings in all cases: concentration: 1 μM, replicates: in singlicate; n = 1
[1] = test system: T1, ERK5
T1 construct: gene MAPK7

[2] = test system: T2, ERK8
T2 construct: gene MAPK15

[3] = test system: ERN1
[4] = test system: T3, FAK
T3 construct: gene PTK2

[5] = test system: FER
[6] = test system: FES
[7] = test system: FGFR1
[8] = test system: FGFR2
[9] = test system: FGFR3
[10] = test system: FGFR4
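Note: KINOMEscan kinase panel screen.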

SMILES	%Inh [1]	%Inh [2]	%Inh [3]	%Inh [4]	%Inh [5]	%Inh [6]	%Inh [7]	%Inh [8]	%Inh [9]	%Inh [10]
CCS(=O)c1ccc(-c2coc3ccc(-c4nnc(C)o4)cc23)cc1 (stereo not drawn)	0%	0%	16%	0%	11%	7%	9%	10%	7%	0%
COC(=O)c1c(-c2ccccc2)c2cc(Br)ccc2c(=O)n1Cc1ccc(S(C)(=O)=O)cc1	8%	0%	23%	6%	0%	20%	0%	10%	2%	0%
COc1cc2nccc(Nc3ccc(OCc4ccc(NC(C)=O)cc4)cc3)c2cc1OC.Cl [GW440135]	0%	25%	0%	0%	4%	8%	4%	47%	26%	0%
O=C(Nc1n[nH]c2nc(-c3ccccc3)c(Br)cc12)C1CC1 [SB-708998]	100%	15%	0%	0%	7%	0%	14%	0%	13%	5%
Nc1n[nH]c2nnc(-c3ccccc3)c(-c3ccccc3)c12 [GW554060]	0%	50%	7%	0%	21%	0%	4%	25%	32%	1%
COc1cc(Nc2nccc(N3CCC(NC(=O)C(C)c4ccc(Cl)cc4)C3)n2)cc(OC)c1OC (stereo not drawn) [GSK1379757]	0%	0%	0%	0%	2%	18%	0%	45%	2%	0%
CN1C(=O)C(Nc2ccccc2)=C(c2ccccc2)C1=O [SB-300079]	0%	2%	17%	0%	0%	0%	0%	0%	0%	0%
COC(=O)c1c(-c2ccccc2)c2cc(C)ccc2c(=O)n1Cc1ccccc1	0%	0%	0%	0%	0%	0%	0%	0%	0%	0%
COc1cc2ncn(-c3cc(OCc4ccncc4)c(C(N)=O)s3)c2cc1OC [GSK336313]	0%	0%	23%	0%	24%	0%	0%	0%	7%	2%
Cl.c1ccc(Cn2cnc3cc(Nc4ncnc5ccccc45)ccc32)cc1 [GW272142]	1%	0%	1%	0%	21%	0%	0%	0%	14%	3%
Cc1cccc(-c2cc(-c3c[nH]nc3-c3ccccn3)ccn2)c1 [GW679395]	0%	0%	0%	0%	4%	0%	0%	0%	0%	4%
COc1cc(Nc2nccc(N3CCC(NC(=O)C4COc5ccccc5O4)C3)n2)cc(OC)c1OC (stereo not drawn) [GSK1379761]	0%	0%	2%	0%	17%	0%	3%	30%	9%	0%
CCS(=O)(=O)c1ccc(OC)c(Nc2ncc(-c3ccc(F)cc3)o2)c1.Cl [GW591947]	0%	0%	8%	0%	29%	0%	3%	0%	0%	12%
COc1ccc(-c2coc3ccc(-c4nnc(SCc5cccc(C#N)c5)o4)cc23)cc1	0%	14%	11%	0%	10%	7%	11%	13%	17%	17%
Cl.NS(=O)(=O)c1cccc(Nc2cc(-c3ccc(F)cc3)n[nH]2)c1 [GW824645]	0%	3%	21%	0%	41%	0%	0%	0%	0%	0%
COc1ccc(-c2cc3c(C)nc(N)nc3n([C@H]3CC[C@H](O)CC3)c2=O)cn1	0%	0%	0%	0%	0%	0%	0%	0%	0%	0%
CN(C)c1cc(-c2ccc3c(N)n[nH]c3c2)nc(N)n1 [GSK2219329]	0%	0%	0%	0%	16%	0%	0%	2%	7%	0%
COc1cccc(C2=C(Nc3cccc(C(=O)O)c3)C(=O)NC2=O)c1 [SB-390770]	0%	36%	0%	3%	40%	0%	50%	71%	48%	14%
Nc1nc(N)c2nc(-c3ccccc3)[nH]c2n1 [SKF-12778]	0%	41%	11%	6%	14%	0%	16%	32%	21%	12%
Nc1nc(-c2ccccc2F)c(-c2ccnc3ccccc23)s1 [GW560459]	0%	0%	0%	0%	13%	0%	0%	0%	0%	75%
COc1cc2ncn(-c3cc(OCc4ccncc4Br)c(C(N)=O)s3)c2cc1OC [GW854278]	0%	0%	24%	0%	2%	0%	43%	16%	29%	7%
Cc1c(Cn2c(C)nn3c(=O)cc(N4CCO[C@H](C)C4)nc23)cccc1C(F)(F)F [GSK2373690]	0%	0%	10%	0%	20%	0%	5%	1%	18%	3%
COc1ccc(-n2cnc3c(N)ncnc32)cc1 [SKF-97236]	0%	40%	0%	13%	13%	0%	27%	0%	0%	18%

SMILES	%Inh [1]	%Inh [2]	%Inh [3]	%Inh [4]	%Inh [5]	%Inh [6]	%Inh [7]	%Inh [8]	%Inh [9]	%Inh [10]
Nc1n[nH]c2ncc(-c3ccccc3)cc12 [SB-517081]	0%	0%	9%	0%	0%	0%	0%	0%	2%	18%
CCc1ccc(-c2ccc3c(c2)-c2nn(C)cc2S(=O)(=O)N3C)cc1	5%	36%	0%	5%	6%	0%	16%	0%	0%	0%
COc1cccc(C2=C(N(C)c3ccccc3)C(=O)NC2=O)c1 [SB-334865]	0%	0%	0%	0%	0%	0%	0%	0%	3%	19%
COc1cc2nccc(Nc3cccc(Oc4ccccc4)c3)c2cc1OC.Cl [GW284543]	26%	13%	8%	23%	30%	4%	17%	26%	6%	8%
COc1cc2ncn(-c3cc(OCCCc4ccccc4)c(C(N)=O)s3)c2cc1OC [GSK205189]	0%	3%	0%	0%	10%	0%	0%	9%	16%	0%
Fc1cccc(CSc2nnc(-c3ccc4c(c3)CCO4)o2)c1	0%	3%	14%	0%	0%	0%	0%	0%	0%	6%
COc1ccc(Nc2nccc(N3CCC(NS(=O)(=O)c4ccc(NC(C)=O)cc4)C3)n2)cc1 (stereo not drawn) [GSK1379729]	0%	53%	0%	0%	24%	5%	8%	29%	18%	98.5%
Cc1cccc(-c2nc(Nc3ccc4c(cnn4C)c3)c3ccccc3n2)n1 [GW876731]	1%	0%	29%	11%	9%	4%	0%	21%	4%	0%
COC(=O)c1c(-c2ccccc2)c2cc(Br)ccc2c(=O)n1Cc1ccc(NC(=O)CCC(=O)O)cc1	13%	0%	20%	0%	0%	9%	0%	0%	0%	0%
Cc1cc(Nc2nc(-c3cccc(C)n3)nc3ccccc23)ccn1 [GW872411]	3%	13%	0%	0%	0%	0%	12%	0%	0%	0%
C[C@@H]1CC[C@H](C(=O)NC2CCCCC2)CN1c1cc(-c2ccc3c(N)n[nH]c3c2)nc(N)n1 [GSK2291363]	0%	1%	17%	0%	41%	0%	4%	8%	17%	12%
O=C(NCCNc1ccnc(Nc2ccc(F)cc2)n1)Nc1ccc2c(c1)OCO2 [GSK1379882]	2%	0%	30%	0%	0%	0%	0%	0%	2%	0%
O=C(Nc1ccc2c(c1)OCO2)NC1CCN(c2ccnc(NCc3ccc(F)cc3)n2)CC1 [GSK1379859]	0%	0%	0%	0%	8%	0%	4%	0%	0%	0%
O=c1cc(N2CCOCC2)nc2n(Cc3ccc(F)c(Cl)c3)ccn12 [GSK2297099]	2%	0%	0%	0%	0%	0%	0%	0%	0%	0%
Nc1ncnc2c1ncn2-c1cccc(F)c1 [SKF-97560]	3%	0%	27%	1%	14%	0%	0%	12%	1%	90.7%
CCC(=O)c1c(-c2ccccc2)c2cc(Cl)ccc2c(=O)n1Cc1cc(C(=O)NC2CC2)n(C)n1	4%	0%	12%	0%	0%	22%	4%	2%	0%	0%
COc1cc(OC)cc(-c2cc3cnc(N)nc3nc2NC(=O)NC(C)(C)C)c1	2%	29%	0%	0%	0%	0%	97.8%	96.7%	96.3%	54%
CN1C(=O)C(Nc2cc(Cl)c(O)c(Cl)c2)=C(c2ccc(Cl)cc2)C1=O [SB-404321]	0%	0%	0%	0%	0%	0%	0%	0%	9%	0%
COc1cc2ncn(-c3cc(OCc4ccc(S(C)(=O)=O)cc4)c(C(N)=O)s3)c2cc1OC [GW869979]	0%	12%	6%	2%	0%	0%	0%	5%	4%	0%
COc1ccc(-c2cc3c(C)nc(N)nc3n([C@H]3CC[C@H](OCCO)CC3)c2=O)cn1	12%	0%	0%	0%	13%	1%	7%	0%	0%	0%
COc1cc(Nc2ccnc3ccc(C(F)(F)F)cc23)cc(OC)c1OC [GW577382]	0%	0%	0%	0%	21%	2%	16%	25%	3%	11%
CCCC(=O)Nc1n[nH]c2ncc(-c3cccc4ccccc34)cc12 [SB-642057]	0%	0%	0%	8%	3%	0%	0%	0%	0%	19%
Cn1c(=O)c(F)c(Nc2ccc(I)cc2F)c2c(=O)n(OC[C@H](O)CO)cnc21	24%	16%	0%	30%	10%	9%	23%	4%	0%	12%

SMILES	%Inh [1]	%Inh [2]	%Inh [3]	%Inh [4]	%Inh [5]	%Inh [6]	%Inh [7]	%Inh [8]	%Inh [9]	%Inh [10]
CCn1c(-c2nonc2N)nc2ccccc21 [SB-693162/GW549034]	0%	1%	26%	8%	0%	0%	0%	7%	14%	0%
Cc1ccccc1COc1cc(-n2cnc3cc(Cl)ccc32)sc1C(N)=O [GW813349]	0%	9%	0%	5%	0%	2%	12%	3%	0%	0%
CCc1nc(-c2cccc(C)c2)c(-c2ccncc2)s1	4%	6%	0%	99.9%	13%	0%	0%	0%	0%	0%
FC(F)(F)c1ccc(-c2ncn(CCCN3CCOCC3)c2-c2ccncc2)cc1 [SB-217780]	0%	1%	26%	1%	9%	4%	90%	0%	6%	1%
CCn1c(-c2ccoc2)nc2cnccc21 [SB-733887]	0%	0%	0%	0%	20%	0%	0%	0%	0%	20%
CC(C)(C)c1ccc(C(=O)Nc2cn3cc(-c4ccccc4)ccc3n2)cc1	0%	20%	26%	0%	0%	0%	0%	1%	7%	0%
CCC(=O)c1c(-c2ccccc2)c2cc(Cl)ccc2c(=O)n1Cc1cc(S(C)(=O)=O)n(CC(N)=O)n1	0%	0%	0%	0%	0%	0%	6%	9%	2%	0%
O=C(NCc1cccs1)c1cc(C(=O)c2c(Cl)cccc2Cl)c[nH]1 [GW823670]	0%	0%	0%	91.3%	1%	0%	0%	0%	0%	0%
CCC(=O)c1c(-c2ccccc2)c2cc(Cl)ccc2c(=O)n1Cc1ccc(C(=O)O)cc1	0%	0%	0%	0%	0%	5%	0%	0%	0%	0%
Cc1ccc(-c2ccc3c(ccc4sc5c(c43)NC[C@@H](C)N=C5N(C)C)n2)cn1	2%	8%	0%	0%	1%	0%	0%	0%	0%	0%
CCC(=O)c1c(-c2ccccc2)c2cc(Cl)ccc2c(=O)n1Cc1cc(S(C)(=O)=O)n(CC(F)F)n1	0%	6%	0%	0%	0%	0%	0%	4%	0%	0%
Nc1nccc2scc(-c3ccc4c(c3)CCN4C(=O)Cc3ccccc3)c12 [GSK2576924]	10%	0%	15%	0%	16%	0%	0%	0%	27%	7%
Cc1nn2c(=O)cc(N3CCOCC3)nc2n1Cc1cccc(Cl)c1Cl [GSK2342769]	0%	18%	0%	0%	14%	6%	1%	30%	15%	5%
O=C1NC(=O)C(c2ccccc2)=C1Nc1cccc(O)c1 [SB-390534]	0%	0%	0%	0%	0%	0%	11%	0%	10%	1%
Cc1ccc(Oc2ccc(Nc3ncnc4cc[nH]c34)cc2C)cn1	5%	0%	21%	8%	15%	23%	10%	0%	4%	11%
O=C(Nc1n[nH]c2cc(-c3ccccc3F)ccc12)C1CC1 [SB-733371]	16%	43%	0%	0%	0%	1%	1%	0%	0%	0%
O=C(Nc1n[nH]c2nc(-c3ccccc3)c(Cl)cc12)C1CC1 [SB-734909]	0%	0%	24%	0%	0%	0%	0%	4%	5%	0%
CCC(=O)c1c(-c2ccccc2)c2cc(Cl)ccc2c(=O)n1Cc1cc(S(C)(=O)=O)n(CCC(C)(C)O)n1	15%	0%	18%	10%	10%	5%	0%	22%	29%	8%
COc1cccc(-n2cnc3c(N)ncnc32)c1 [SKF-97416]	0%	8%	43%	4%	0%	4%	7%	0%	0%	0%
COc1ccc(CNC(=O)NC2CCN(c3ccnc(Nc4ccc(F)cc4)n3)C2)cc1 (stereo not drawn) [GSK1379706]	0%	0%	0%	4%	25%	0%	0%	15%	22%	15%
Nc1ncnc2c1ncn2-c1cccc2ccccc12 [SKF-97184]	0%	9%	0%	0%	0%	0%	12%	0%	0%	0%
Cc1nnc(-c2ccc3ncn(-c4ccc(S(C)=O)cc4)c3c2)o1 (stereo not drawn)	3%	6%	18%	1%	5%	20%	1%	14%	9%	12%
CCCNC(=O)Nc1ccc(Oc2ncnc3ccn(C)c23)cc1	3%	0%	35%	3%	0%	0%	8%	0%	0%	0%
